PubChem BioAssay
Results filed as inconclusive are left out. Active and inactive are the calls of the source.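 The calls were made as follows, unless noted: active = viability at or below 10% of carrier control in both of two separate runs; inconclusive = viability at or below 10% in only one of the two runs; inactive = the rest.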

Assays:
[1] = Her2 expression decrease, cell viability multiplex – SKBR3 breast tumor cells, AlphaScreen, ATP viability, primary screen (AID 461;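 active = Her2 level under about 52% in both replicate screens, with viability over 70% of control, limit read from the data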;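 as to Her2 level: lower value means less Her2 protein in the cells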;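 as to viability: percent of carrier control wells set as 100% viability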); details: SKBR3 Her2 protein level, 18-24 h, measured here: SKBR3 viability, ATP luminescence, at 10 µM
[2] = target: Receptor tyrosine-protein kinase erbB-2 (Homo sapiens) (UniProt P04626); assay: as above; details: 18-24 h, at 10 µM, stronger effect = lower value
[3] = reduced viability of SK-BR-3 breast cancer cells – cell-based, 24 h, human, pilot screen (AID 572); details: SK-BR-3 viability, CellTiter-Glo luminescence, at 10 µM, stronger effect = lower value;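 also: compound exposure lasted between 18 and 24 h rather than exactly 24 h; 100% = carrier-treated control wells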
[4] = HUVEC growth inhibition – cell-based, human, primary screen (AID 575;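 active = viability at or below 30% in both replicate assays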;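 also: 100% = median of untreated cell wells with 0.1% DMSO on each plate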); details: HUVEC proliferation, CellTiter-Glo luminescence, 72 h; at 10 µM; stronger effect = lower value
[5] = H69AR cell proliferation blockers – human, duplicate replicates, primary screen (AID 580;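 active = viability at or under a set limit in both replicates, limit being median viability minus 3 SD, cut at about 48% in these data, passing the limit was not always enough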;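 also: 100% = mean luminescence of untreated wells and 0% = no signal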); details: H69AR lung tumor cells viability, ATP luminescence, 72 h; at 10 µM; stronger effect = lower value
[6] = yeast transport mutant growth inhibition pilot in 384-well plates, post-Golgi transport modulator project (AID 636; in the data active = inhibition above about 31%); details: absorbance 615 nm, about 18 h, stronger effect = higher value
[7] = growth suppression of yeast trafficking mutant, preliminary HTS, modulators of trafficking downstream of Golgi apparatus project, 1536-format plate, OD 615 nm (AID 637; in the data active = inhibition above about 30%); details: yeast transport mutant growth, absorbance 615 nm, 18 h; stronger effect = higher value
[8] = MRP1 drug-resistance reversers in H69AR cells – cell-based, doxorubicin co-treatment, pilot screen (AID 601;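 active = viability loss from added drug above about 55%, and viability with drug at most 40%, in both replicates, limit read from the data, passing the limit was not always enough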); details: CellTiter-Glo, 72 h, at 10 µM; for differential viability (reversal): stronger effect = higher value
[9] = S. cerevisiae growth inhibition in permissive medium (OD615), pilot counter-assay for S. cerevisiae lifespan shortening project, permissive growth control (AID 705;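 active = growth inhibition above 25% in both replicates, a cutoff set 3 SD above the mean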); details: OD615, 24 h, at 10 µM, stronger effect = higher value
[10] = S. cerevisiae growth inhibition in restrictive medium, OD615, pilot screen, restrictive growth control, yeast lifespan reduction project (AID 706;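 active = growth inhibition above a set limit, 3 SD over mean compound inhibition, in both replicates, cut at about 43% in these data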;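 also: modified DeaD lifespan yeast strain shifted to restrictive glucose medium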); details: OD615, 48 h, at 10 µM, stronger effect = higher value
[11] = doxorubicin toxicity protection in MRP-1 cells – H69AR cells, CellTiter-Glo, duplicate, MRP-1 activator project, pilot screen (AID 807;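 active = viability increase at or above a cutoff of the median across tested compounds plus 3 SD, cut at about 8.5% in these data, passing the limit was not always enough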;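 also: compound pretreatment 18-22 h then 72 h combined with doxorubicin; 0% = doxorubicin alone and 100% = vehicle without doxorubicin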); details: H69AR viability with doxorubicin, CellTiter-Glo luminescence; at 10 µM; stronger effect = higher value
[12] = viability of PTEN-null HCT116 cells – cell-based, HCT116 clonal line, CellTiter-Glo, pilot screen (AID 824;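 active = viability at or below 27.92% in each of two runs, the all-compound median minus 4 SD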;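 also: 0% = 20 µM Hyamine control and 100% = vehicle cell control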); details: HCT116 PTEN-deleted viability, 60 h, at 10 µM, stronger effect = lower value
[13] = RAM pathway blockade in budding yeast – dse1pr::URA3 reporter, 5-FOA selection, pilot screen (AID 869;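 active = inhibition over a set limit, the all-compound mean plus 3 SD, in both replicate runs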;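 also: 0% = DMSO wells with no growth and 100% = 10 µM 1-NA-PP1 with full growth; RAM network block rescues cells from 5-FOA so hits raise OD615 growth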); details: S. cerevisiae dse1pr::URA3 5-FOA growth, OD615, 2 d; at 10 µM; stronger effect = higher value; strain carries analog-sensitive mutant Cbk1 kinase
[14] = viability of HCT116 without oncogenic beta-catenin – human colon tumor cells, pilot screen (AID 823;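 active = cell viability at or below a set limit in both duplicate runs, the limit being the all-compound median minus 4 SD, cut at about 23% in these data, passing the limit was not always enough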;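 also: 0% = wells killed by 20 µM Hyamine and 100% = untreated DMSO cell wells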); details: HCT116 beta-catenin knockout viability, CellTiter-Glo, 60 h; at 10 µM; stronger effect = lower value
[15] = H69AR cells + 2 uM doxorubicin, measured here: viability with 2 uM doxorubicin, stronger effect = lower value
[16] = H69AR cells, compound alone cytotoxicity

Sequence of Receptor tyrosine-protein kinase erbB-2 (Homo sapiens) (P04626 whole entry, looked up): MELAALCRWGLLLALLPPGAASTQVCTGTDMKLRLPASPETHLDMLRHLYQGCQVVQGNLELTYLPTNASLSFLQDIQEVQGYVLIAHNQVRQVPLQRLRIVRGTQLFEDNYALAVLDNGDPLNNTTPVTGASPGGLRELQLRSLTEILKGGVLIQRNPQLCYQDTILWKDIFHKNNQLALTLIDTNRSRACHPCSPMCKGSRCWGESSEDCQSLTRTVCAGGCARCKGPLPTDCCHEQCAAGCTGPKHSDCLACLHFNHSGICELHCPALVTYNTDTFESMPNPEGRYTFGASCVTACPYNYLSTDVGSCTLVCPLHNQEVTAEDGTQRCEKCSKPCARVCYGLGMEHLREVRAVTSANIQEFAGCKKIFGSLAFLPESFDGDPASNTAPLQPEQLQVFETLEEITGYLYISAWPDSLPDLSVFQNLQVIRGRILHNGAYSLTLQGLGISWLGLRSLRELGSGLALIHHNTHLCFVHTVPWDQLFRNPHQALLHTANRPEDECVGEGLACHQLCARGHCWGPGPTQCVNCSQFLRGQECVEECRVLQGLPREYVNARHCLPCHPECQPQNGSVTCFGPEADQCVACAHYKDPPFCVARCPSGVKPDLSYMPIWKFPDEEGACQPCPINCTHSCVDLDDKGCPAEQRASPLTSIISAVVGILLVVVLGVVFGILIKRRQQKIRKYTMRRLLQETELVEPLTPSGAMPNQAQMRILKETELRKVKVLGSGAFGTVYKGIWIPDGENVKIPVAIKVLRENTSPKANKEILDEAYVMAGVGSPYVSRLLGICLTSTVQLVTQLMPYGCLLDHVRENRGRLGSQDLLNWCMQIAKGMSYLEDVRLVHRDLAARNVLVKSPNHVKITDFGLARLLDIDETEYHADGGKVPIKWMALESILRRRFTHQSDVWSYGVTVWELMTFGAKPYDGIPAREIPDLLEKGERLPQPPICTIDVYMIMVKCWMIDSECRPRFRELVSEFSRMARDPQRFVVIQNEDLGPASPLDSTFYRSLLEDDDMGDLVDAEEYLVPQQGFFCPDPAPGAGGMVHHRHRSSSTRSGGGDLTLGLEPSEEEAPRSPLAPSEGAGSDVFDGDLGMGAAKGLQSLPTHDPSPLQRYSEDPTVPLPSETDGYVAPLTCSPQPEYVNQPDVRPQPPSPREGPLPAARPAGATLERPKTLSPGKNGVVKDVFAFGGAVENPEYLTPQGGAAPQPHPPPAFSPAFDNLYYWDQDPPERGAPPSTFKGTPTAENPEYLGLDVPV

Structure (SMILES)	viability [1]	Her2 level [2]	viability [3]	viability [4]	viability [5]	inhibition [6]	inhibition [7]	differential viability (reversal) ([8]; H69AR cells + 2 uM doxorubicin)	viability [8, 15]	viability [8, 16]	growth inhibition [9]	growth inhibition [10]	viability increase [11]	viability [12]	inhibition [13]	viability [14]
C=CCN1C(=O)/C(=C2/Sc3ccccc3N2C)SC1=Nc1c(C)n[nH]c1C	107%	86.5% (inactive)	107% (inactive)	85% (inactive)	75.5% (inactive)	-5.2% (inactive)	0.48% (inactive)									
COc1ccc(OC)c(NC(=O)CCNS(=O)(=O)c2cccs2)c1	95%	103% (inactive)	95% (inactive)	92.4% (inactive)	99.8% (inactive)	-3.6% (inactive)	23.3% (inactive)	5.6% (inactive)	94.2%	99.8%	-2.31% (inactive)	13.9% (inactive)	-2.82% (inactive)	96.1% (inactive)	2.21% (inactive)	
Cc1ccccc1Cn1c(=O)c2c(nc3n2CCCN3Cc2ccccc2)n(C)c1=O	89%	89% (inactive)	89% (inactive)	65.5% (inactive)	78.5% (inactive)	-3.2% (inactive)	-2.26% (inactive)									
CCc1nc(N)nc(N)c1-c1ccc(Cl)cc1	103%	79% (inactive)	103% (inactive)	117% (inactive)				-59.9% (inactive)	95.8%	35.9%						
Cc1ccc(Cn2nnc3c(=O)[nH]c(C4CCN(S(=O)(=O)c5ccc(F)cc5)CC4)nc32)cc1	90.5%	106% (inactive)	90.5% (inactive)	76.4% (inactive)	86.2% (inactive)	-1.73% (inactive)	-5.16% (inactive)									
Cc1onc(-c2ccccc2Cl)c1C(=O)NCCn1c(C)cc2ccccc21	79%	80.5% (inactive)	79% (inactive)	78.3% (inactive)	83.3% (inactive)	-3.2% (inactive)	1.17% (inactive)	-6.36% (inactive)	89.6%	83.3%	-8.05% (inactive)	0.31% (inactive)	-2.02% (inactive)	85.7% (inactive)	1.56% (inactive)	78.8% (inactive)
N#Cc1c(NC(=O)COC(=O)C2CC3C=CC2C3)oc(-c2ccccc2)c1-c1ccccc1 (stereo unspecified)	106%	80% (inactive)	106% (inactive)	78.1% (inactive)	44.6% (active)	-0.26% (inactive)	-0.36% (inactive)	-23.4% (inactive)	68.1%	44.6%	-17.5% (inactive)	-14.6% (inactive)	-5.47% (inactive)		3.41% (inactive)	92.3% (inactive)
C=CCn1c(SCC(=O)Nc2cccc(OC)c2)nnc1-c1cccnc1	92.5%	95% (inactive)	92.5% (inactive)	87.2% (inactive)	95.4% (inactive)	-6.4% (inactive)	3.33% (inactive)	7.9% (inactive)	87.5%	95.4%	-11.3% (inactive)	-8.35% (inactive)	-2.95% (inactive)	96.8% (inactive)	0.365% (inactive)	99.6% (inactive)
CCOC(=O)C1CCCN(c2c(Nc3ccc(C)c(C)c3)c(=O)c2=O)C1 (stereo unspecified)	84%	99% (inactive)	84% (inactive)	91.7% (inactive)	87.6% (inactive)	0% (inactive)	-4.43% (inactive)									
CC(NC(=O)c1cn(C)c2ccc(S(=O)(=O)N3CCCC3)cc2c1=O)c1ccc2c(c1)OCCO2 (stereo unspecified)	89%	78.5% (inactive)	89% (inactive)	85.6% (inactive)	77.8% (inactive)	-6.22% (inactive)	4.75% (inactive)	33.8% (inactive)	44%	77.8%	-9.02% (inactive)	-24.8% (inactive)	-4.7% (inactive)	76% (inactive)	2.6% (inactive)	75.5% (inactive)
C=CCSc1nnc2n(-c3ccccc3OC)c(=O)c3c4c(sc3n12)CCC4	83.5%	100% (inactive)	83.5% (inactive)	79.9% (inactive)	89.1% (inactive)	-0.67% (inactive)	-0.95% (inactive)									
O=C(c1ccc(Br)o1)N1CCN(c2ccc3nnc(-c4ccccc4)n3n2)CC1	113%	78% (inactive)	113% (inactive)	56.6% (inactive)	75.8% (inactive)	2.82% (inactive)	-0.67% (inactive)	38.7% (inactive)	37.1%	75.8%		45.7% (active)	-1.47% (inactive)	38.8% (inactive)	1.29% (inactive)	45% (inactive)
Cn1c(=N)c(S(=O)(=O)c2ccccc2)cc2c(=O)n3ccccc3nc21	83.5%	108% (inactive)	83.5% (inactive)	83% (inactive)	75% (inactive)	3.87% (inactive)	31.8% (active)									
Cc1nc2ccccc2c(=O)n1NC(=O)c1c(O)c2c(n(CC(C)C)c1=O)CCCC2	88.5%	73.5% (inactive)	88.5% (inactive)	92% (inactive)		-1.84% (inactive)	9.35% (inactive)	-17.2% (inactive)	66.3%	49.1%						
O=C(CSc1nnc2scc(-c3ccccc3)n12)Nc1nsc(-c2ccccc2)n1	82.5%	78% (inactive)	82.5% (inactive)	70.3% (inactive)		-6.53% (inactive)	0.48% (inactive)	-14.1% (inactive)	75.2%	61.1%						
CCc1cc2c(=O)c(-c3nc4ccccc4[nH]3)coc2cc1OC(=O)N1CCOCC1	100%	81.5% (inactive)	100% (inactive)	64.8% (inactive)		-5.07% (inactive)	-5.08% (inactive)	-13.9% (inactive)	71.6%	57.7%						
CCn1c(CNc2ccc(OC)cc2)nnc1SCC(=O)c1ccc(OC)cc1	110%	91% (inactive)	110% (inactive)	68.8% (inactive)		-3.64% (inactive)	0.33% (inactive)	-14.7% (inactive)	65.5%	50.8%						
COc1ccc(Br)cc1C1N2CC3(C)CN1CC(C)(C2)C3=O (stereo unspecified)	114%	89.5% (inactive)	114% (inactive)	97.1% (inactive)		-5.97% (inactive)	-3.61% (inactive)	-33% (inactive)	87.3%	54.3%						
COc1cccc(C(=O)Nc2c(C(N)=O)oc3ccccc23)c1	86.5%	69% (inactive)	86.5% (inactive)	65.9% (inactive)		-5.33% (inactive)	3% (inactive)	-13.6% (inactive)	62.4%	48.7%						
